In the library only some 2.4% were active in any assay of this set; here they are far more common.
FEN1 inhibitor = qHTS Assay for the Inhibitors of Human Flap endonuclease 1 (FEN1). Potency, µM (doses to about 114 µM), actives largely listed as inhibitors. AID 588795, 2011. P39748. Recombinant FEN1 flap cleavage, fluorescence, 15 min. 390,000 compounds, 0.35% hits; further: nearly all actives have a fitted effect of over 65% in size
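Reaction started by adding substrate (50 nM final) to 10 nM enzyme after 15 min room-temperature compound preincubation. Reads at 0 and 15 min, with data normalized and fitted to a four-parameter Hill equation.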
POLB inh = qHTS Assay for Inhibitors of DNA Polymerase Beta; Pol beta primer extension/strand displacement, fluorescence kinetic; P06746; Potency, µM (top dose mostly 114 µM), hits mostly inhibitors; 340,000 compounds, 1.3% hits
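Human Pol beta at 10 nM; strand-displacement substrate 50 nM final. Compound exposure 15 min at room temperature before start, reaction 10 min at room temperature.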
Pol kappa inh = qHTS for Inhibitors of Polymerase Kappa; purified Pol kappa, fluorescent DNA synthesis assay, 10 min; Potency, µM (highest dose often 107 µM), actives largely listed as inhibitors; 400,000 compounds, 0.53% hits
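Inhibition of 10 nM Pol kappa is measured by a fluorescent read-out at 0 and 10 min following addition of 50 nM substrate (final), with a 15-min room-temperature compound preincubation.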
Pol eta inh = qHTS for Inhibitors of Polymerase Eta. Potency, µM (series often up to 114 µM), usual class: inhibitors. 390,000 compounds, 1.2% hits. recombinant Pol eta, fluorescent DNA replication assay. DNA polymerase eta (Homo sapiens), Q9Y253
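Pol eta at 10 nM preincubated with compounds 15 min at room temperature; reaction started with fluorescent substrate (50 nM final) and read kinetically at 0 and 10 min.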
WRN helicase inh-1 = qHTS for Inhibitors of WRN Helicase; Potency, µM (top dose mostly 114 µM), actives largely listed as inhibitors; AID 651768, 2012; WRN helicase unwinding, fluorescent forked duplex, kinetic; 360,000 compounds, 0.46% hits; further: nearly all actives have a fitted effect of over 55% in size
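Primary qHTS, 1536-well format. 20 nM WRN + compound, 15 min RT; start with 100 nM forked fluorophore/quencher duplex, 2 mM ATP (final); kinetic read ex 525/em 598 nm.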
POLI inh = qHTS for Inhibitors of Polymerase Iota. DNA polymerase iota (Homo sapiens), Q9UNA4. Potency, µM (top dose mostly 115 µM), actives largely listed as inhibitors. 390,000 compounds, 1% hits. Pol iota fluorescent replication assay, 10 min
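Pol iota at 10 nM preincubated 15 min with compounds at room temperature; reaction started with fluorescent substrate, 50 nM final. Fluorescence read kinetically at 0 and 10 min; buffer-only wells as negative control.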
WRN helicase inh-2 = qHTS for Inhibitors of WRN Helicase: Confirmatory Assay for Cherry-picked Compounds; shares compounds with WRN helicase inh-1; 610 compounds, 63% hits; Potency, µM (top dose mostly 57.1 µM), actives largely listed as inhibitors; WRN helicase DNA unwinding, fluorescence kinetic; further: nearly all actives have a fitted effect of over 65% in size
TO DNA binding = qHTS for Inhibitors of WRN Helicase: Thiazole Orange DNA Binding Counterscreen; shares compounds with WRN helicase inh-1; thiazole orange DNA binding displacement, fluorescence; Potency, µM (highest dose often 57.1 µM), actives largely listed as inhibitors; 610 compounds, 10% hits; AID 720499, 2013;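 further: drop in dye fluorescence marks compound binding to DNA; nearly all actives have a fitted effect of over 60% in size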
BLM counter = qHTS for Inhibitors of WRN Helicase: BLM Helicase Counterscreen for WRN Inhibitors; shares compounds with WRN helicase inh-1; Recombinant BLM helicase DNA unwinding, red fluorescence; Potency, µM (titrated, usually from 57.1 µM), most hits filed as inhibitors; 610 compounds, 60% hits; further: nearly all actives have a fitted effect of over 60% in size
Of the large screens only hits and unclear results are named; the others gave an inactive call (follow-up assays come after a bar, where shown). The call rests on the fitted dose curve; in most records, active means well fitted curve in the direction sought with a large enough effect; inconclusive means small, poorly fitted or top-dose-only effect, or another doubt; inactive means no such curve, though single readings can be large; an effect the other way counts as inactive or inconclusive.

COc1ccc(/C=N/NC(=O)c2ccccc2OC)cc1COc1ccccc1[N+](=O)[O-]	POLB inh inconclusive, WRN helicase inh-1 inconclusive | WRN helicase inh-2 inconclusive | TO DNA binding inactive | BLM counter inactive
Cc1ccc(C)c(N2CCN(C(=O)c3ccc4c(c3)N(Cc3ccc(F)cc3)C(=O)c3ccccc3S4=O)CC2)c1 (centres undefined)	none (no result: WRN helicase inh-1)
COc1ccc(OC)c(-n2c(=O)c3ccccc3c3ccccc3c2=O)c1	WRN helicase inh-1 inconclusive | WRN helicase inh-2 inactive | TO DNA binding inactive | BLM counter inconclusive
N#C/C(=C\c1ccc(O)c([N+](=O)[O-])c1)c1nc2ccccc2s1	FEN1 inhibitor inconclusive, POLB inh 50µM, Pol eta inh 20µM, WRN helicase inh-1 32µM, POLI inh inconclusive | WRN helicase inh-2 24µM | TO DNA binding 22µM | BLM counter 24µM
O=C1CCC/C1=C/Nc1ccc(Cl)cc1	none
CCCCc1nn2c(=O)cc(COC(=O)c3ccccc3NC(=O)c3cccc(C)c3)nc2s1	none (no result: WRN helicase inh-1)
CC(=O)N1CCCC1c1nc2ccccc2n1Cc1ccccc1F (centres undefined)	none (no result: WRN helicase inh-1)
O=C(O)C1Cc2ccccc2CN1S(=O)(=O)/C=C/c1ccccc1 (centres undefined)	none
O=C1[C@H](Cc2ccccc2)NC/C=C\C[C@H](c2ccco2)N1Cc1ccccc1	none (no result: POLB inh, Pol eta inh, WRN helicase inh-1)
COc1ccc(CNS(=O)(=O)c2ccc(N3CCCCS3(=O)=O)cc2)cc1	none (no result: WRN helicase inh-1)
COc1cccc(/C=C2/C(=O)NN(c3ccc(Br)cc3)C2=O)c1O	POLB inh inconclusive, Pol eta inh 79µM, WRN helicase inh-1 0.67µM | WRN helicase inh-2 17µM | TO DNA binding inactive | BLM counter 6.8µM
O=C(NCCc1ccccc1)c1ccc(Cn2c(=O)c3cccn3c3cccnc32)cc1	none (no result: WRN helicase inh-1)
COc1cccc(N2CCN(C(=O)c3cc4c(=O)n(Cc5ccco5)ccc4nc3C)CC2)c1	POLB inh inconclusive (no result: WRN helicase inh-1)
Cc1ccc(C(=O)NNC(=O)c2ccc(S(=O)(=O)N3CCCCC3)cc2)cc1	WRN helicase inh-1 35µM, POLI inh inconclusive (no result: POLB inh) | WRN helicase inh-2 inactive | TO DNA binding inactive | BLM counter inconclusive
COc1ccc(NC(=O)CN(C)CC(=O)Nc2ccccc2SC)cc1	WRN helicase inh-1 28µM | WRN helicase inh-2 inactive | TO DNA binding inactive | BLM counter inactive
COc1ccc(C)cc1N1CC(C(=O)Nc2cccc(C(=O)NC3CC3)c2)CC1=O (centres undefined)	none (no result: FEN1 inhibitor, POLB inh, Pol kappa inh, POLI inh)
CCN(c1ccccc1)S(=O)(=O)c1ccc2[nH]cc(C(=O)NCCOC)c(=O)c2c1	Pol eta inh inconclusive
Cc1c(O)ccc(/C=N/Nc2nc(-c3cccnc3)nc3ccccc23)c1O	FEN1 inhibitor inconclusive, Pol kappa inh inconclusive, Pol eta inh inconclusive, WRN helicase inh-1 inconclusive | WRN helicase inh-2 inconclusive | TO DNA binding 27µM | BLM counter inconclusive
COc1ccc(C(=O)Nc2ccc(S(=O)(=O)Nc3nccc(C)n3)cc2)cc1	none
C=CS(=O)(=O)c1sc(Cl)c(N2CCOCC2)c1[N+](=O)[O-]	Pol eta inh inconclusive, WRN helicase inh-1 32µM, POLI inh inconclusive | WRN helicase inh-2 14µM | TO DNA binding inactive | BLM counter 3.4µM
